Results taken from PubChem BioAssay (EPA / NIEHS).
Values joined by “and” are separate entries in the source; they are usually repeats but may differ in a detail not shown here. Identical values can stand only once. Some structures have more than one record in an assay (separate samples or runs), and their calls can disagree. Active and inactive are the calls of the source. How the source made its calls: active means hit-call score of the fitted dose curve at least 0.9, where 1 is the maximum; inactive means score below 0.9.

Assay: CCTE_Shafer_MEA_acute_per_burst_spike_number_mean: CCTE's Neural Acute Assay for Average Number of Spikes Per Burst, Shafer Lab (AID 2284015);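 further: hits are decreases in mean spikes per burst versus baseline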
Description: CCTE_Shafer_MEA_acute assay is conducted using Axion Biosystems 48 well microelectrode array (MEA) plates and Maestro recording system. Each well of the MEA plate contains a grid of 16 microelectrodes embedded in the culture surface. Electrically active cells, such as neurons, can be cultured over the electrodes, and electrical activity in these cells can be recorded extracellularly. The spontaneous firing of neurons is captured from each electrode on a microsecond timescale providing both temporally and spatially precise data. […] The CCTE_Shafer_MEA_acute assay uses primary cultures of rat cortical neurons. As these cultures mature over time, neural networks develop functional activity and form cohesive networks in which electrical activity can be highly coordinated. Baseline 40-minute recordings are made on days post-plating 13 or 15, followed by a secondary 40-minute recording after chemical exposure.CCTE_Shafer_MEA_acute_per_burst_spike_number_mean is a component of the CCTE_Shafer_MEA_acute assay. It measures the average number of spikes (action potential firings) in a single-electrode burst (temporally-clustered group of spikes) during a recording in a microelectrode array (MEA) using Axion Biosystems Maestro 768 channel amplifier with the AxIS adaptive spike detector. The recordings before and after chemical treatment are used to calculate a percent change in the mean number of spikes per burst in each well.Data from the assay component CCTE_Shafer_MEA_acute_per_burst_spike_number_mean was analyzed into 1 assay endpoint. This assay endpoint, CCTE_Shafer_MEA_acute_per_burst_spike_number_mean, was analyzed in the negative analysis fitting direction relative to DMSO as the negative control and baseline of activity. Using a type of functional reporter, gain or loss-of-signal activity can be used to understand electrical activity.
Spontaneous activity in the cortical cultures was recorded using an Axion Biosystems Maestro 768 channel amplifier and Axion Integrated Studios (AxIS) v1.8 (or later) software. The amplifier recorded from all channels simultaneously (gain = 1200 x; sampling rate = 12.5 kHz/channel): raw signals were filtered with a Butterworth band-pass filter (300-5000 Hz), which filters out slower local field potentials leaving only fast potentials, i.e., "spikes", arising from extracellular currents associated with action potentials (Pine 2006; Wheeler and Nam 2011). On-line spike detection of filtered signals was conducted with the AxIS adaptive spike detector, using a threshold of 8x the root mean squared (rms) noise on each channel. Any electrodes with rms noise levels greater than 5 uV were grounded (e.g., no data were recorded). Once grounded, an electrode was grounded for the duration of the experiment. All recordings were conducted at 37 C. Wells were deemed usable if on the day of the exposure >/= 10 electrodes were active (defined as >/= 5 spikes/min). On DIV 13 or 15, a minimum of three wells from one cortical culture preparation were treated with each compound (0.03-40 uM). Prior to recording baseline activity, each mwMEA plate was placed in the Maestro at 37 C and allowed to sit for 20 min while firing rates stabilized. Baseline activity (40 min) was recorded before the addition of each compound. An additional 40 min of spontaneous activity was recorded in the presence of each compound. Changes in network parameters relative to baseline were assessed following compound treatment.
With `CC(C)N(C(=O)SCC(Cl)=C(Cl)Cl)C(C)C` the AC50 was 20 µM (active) and 8.68 µM (active). For `CCc1cnc(C2=NC(C)(C(C)C)C(=O)N2)c(C(=O)O)c1` (stereo unspecified), the outcome was “inactive”. In the case of `COc1cc(OC)nc(Sc2cccc(Cl)c2C(=O)O)n1`, the outcome is reported as “inactive”. With `CCOP(=O)(NC(C)C)Oc1ccc(SC)c(C)c1` (stereo unspecified) the outcome was “inactive”. With `COP(=O)(NC(C)=O)SC` (stereo unspecified) the outcome was “inactive” and the AC50 was 0.124 µM (active). With `CSC1=N[C@@](C)(c2ccccc2)C(=O)N1Nc1ccccc1` the AC50 was 27.1 µM (active) and the outcome was “inactive”. With `O=C(O)c1cc(Oc2ccc(C(F)(F)F)cc2Cl)ccc1[N+](=O)[O-]` the outcome was “inactive”. With `CC[C@H](C)[C@H]1O[C@]2(C=C[C@@H]1C)C[C@@H]1C[C@@H](C/C=C(\C)[C@@H](O[C@H]3C[C@H](OC)[C@@H](O[C@H]4C[C@H](OC)[C@@H](NC)[C@H](C)O4)[C@H](C)O3)[C@@H](C)/C=C/C=C3\CO[C@@H]4[C@H](O)C(C)=C[C@@H](C(=O)O1)[C@]34O)O2` the AC50 was 26.5 nM (active) and 1.5 µM (active). With `CN(C)NC(=O)CCC(=O)O` the outcome was “inactive”. In the case of `COP(=O)(OC)C(O)C(Cl)(Cl)Cl` (stereo unspecified), the AC50 is reported as 2.15 µM (active). In the case of `C#CCC1=C(C)C(OC(=O)C2C(C=C(C)C)C2(C)C)CC1=O` (stereo unspecified), the outcome is reported as “inactive”. In the case of `CC1=NNC(=O)N(/N=C/c2cccnc2)C1`, the outcome is reported as “inactive”. With `CC(C)=CC1C(C(=O)OCN2C(=O)C3=C(CCCC3)C2=O)C1(C)C` (stereo unspecified) the outcome was “inactive”. In the case of `Nc1c(Cl)cc([N+](=O)[O-])cc1Cl`, the outcome is reported as “inactive”. With `N#CSCSC#N` the outcome was “inactive”. With `CCc1cccc(C)c1N(C(=O)CCl)C(C)COC` (stereo unspecified) the outcome was “inactive”. With `CC(C)[C@H](C(=O)O[C@H](C#N)c1cccc(Oc2ccccc2)c1)c1ccc(Cl)cc1` the outcome was “inactive”. In the case of `FC(F)C(F)(F)OCC(Cn1cncn1)c1ccc(Cl)cc1Cl` (stereo unspecified), the outcome is reported as “inactive”. For `CCOC(=O)CC(SP(=O)(OC)OC)C(=O)OCC` (stereo unspecified), the outcome was “inactive”. In the case of `Cc1ccn2nc(S(=O)(=O)Nc3c(F)cccc3F)nc2n1`, the outcome is reported as “inactive”. For `C=C(C)[C@H]1Cc2c(ccc3c2O[C@@H]2COc4cc(OC)c(OC)cc4[C@@H]2C3=O)O1`, the outcome was “inactive”. In the case of `C[Si](Cn1cncn1)(c1ccc(F)cc1)c1ccc(F)cc1`, the AC50 is reported as 7.68 µM (active). With `CCCOCC(=Nc1ccc(Cl)cc1C(F)(F)F)n1ccnc1` the AC50 was 2.02 µM (active). In the case of `CNC(=O)ON=C(SC)C(=O)N(C)C`, the outcome is reported as “inactive”. For `CCOP(=S)(Oc1cnc(C(C)(C)C)nc1)OC(C)C` (stereo unspecified), the AC50 was 29.4 µM (active). For `CC(COc1ccc(Oc2ccccc2)cc1)Oc1ccccn1` (stereo unspecified), the AC50 was 10.2 µM (active). For `CCOP(=S)(OCC)Oc1ccc2c(C)c(Cl)c(=O)oc2c1`, the AC50 was 3.98 µM (active). In the case of `CON=C(C(=O)OC)c1ccccc1CON=C(C)c1cccc(C(F)(F)F)c1`, the AC50 is reported as 0.767 µM (active). With `CN1COCN(Cc2cnc(Cl)s2)C1=N[N+](=O)[O-]` the outcome was “inactive”. For `CCOP(=S)(OCC)SCCSCC`, the outcome was “inactive”. For `C[N+]1(C)CCCCC1`, the outcome was “inactive”. In the case of `CC(=NC#N)N(C)Cc1ccc(Cl)nc1`, the outcome is reported as “inactive”. For `CN(C)[C@@H]1C(=O)C(C(N)=O)=C(O)[C@@]2(O)C(=O)C3=C(O)c4c(O)cccc4[C@@](C)(O)[C@H]3[C@H](O)[C@@H]12`, the outcome was “inactive”. With `O=[N+]([O-])c1cc(C(F)(F)F)c(Cl)c([N+](=O)[O-])c1Nc1ncc(C(F)(F)F)cc1Cl` the AC50 was 0.468 µM (active).
